# Source: the supplement of paper PMC3484114
# ± gives the standard deviation.
# System: OVCAR-3-derived ovarian cancer stem-like cells (spheroids)
# Test: cell growth relative to untreated control; higher = more growth (less inhibition)
# Conditions: 2.29 µM; 96 h
# Outline: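 Stem-like cells derived from OVCAR-3 spheroids were dissociated with trypsin and seeded at 50,000 cells/mL in stem cell medium in ultra-low attachment 96-well plates, then preincubated for 24 h. Each compound was added at 2.29 uM to 4 replicate wells and left for 96 h at 37°C, 5% CO2. Viability came from TOX8 resazurin fluorescence (ex 560/em 590 nm) read after 4 h. Percent growth was expressed relative to untreated wells, after blank subtraction and removal of outliers by the Grubbs test.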
row,Compound,cell growth [%]
1,CC(C)(O)C=CC(=O)C(C)(O)C1C(O)CC2(C)C3CC=C4C(C=C(O)C(=O)C4(C)C)C3(C)C(=O)CC12C (stereo unspecified),28.1 ± 6.1
2,c1csc(C[N+]23CN4CN(CN(C4)C2)C3)c1,108 ± 17
3,O=[N+]([O-])c1ccc2c(c1)/C(=N/N=C1c3ccccc3Cc3ccccc31)c1cc([N+](=O)[O-])cc([N+](=O)[O-])c1-2,57.1 ± 34
4,COc1cc2c(c(OC)c1OC)-c1ccc(OC)c(=O)cc1[C@@H](NC(C)=O)CC2,47.9 ± 11
5,CCOC(OCC)C(CC)[Se]c1ccccc1[N+](=O)[O-] (stereo unspecified),120 ± 21
6,COc1cc([C@@H]2c3cc4c(c(O)c3C[C@H]3COC(=O)[C@@H]32)OCO4)cc(OC)c1OC,31.1 ± 4.7
7,CC(C)(Br)C(=O)C(Br)Br,88.9 ± 28
8,N#CC(NCc1cccc(CNC(C#N)c2ccccc2)c1)c1ccccc1 (stereo unspecified),93.3 ± 30
9,S=C=NCc1ccccc1,109 ± 28
10,CC(=O)[O][Sn]([CH2]c1ccccc1)([CH2]c1ccccc1)[CH2]c1ccccc1,112 ± 25
11,COc1cc(C2c3cc4c(cc3C(O)C3COC(=O)C23)OCO4)cc(OC)c1OC (stereo unspecified),31 ± 5.3
12,Cc1cc(N(CC(C)Br)CC(C)Br)ccc1N=Nc1ccccc1C(=O)O (stereo unspecified),64.5 ± 14
13,COc1ccc(NC2=NCCO2)c2c1CCCC2,98.5 ± 10
14,CO[C@H]1[C@@H](O)[C@@H](C)O[C@H](O[C@H]2[C@H](Oc3cccc4c(O)c5c(=O)oc6ccc(C)c7c(=O)oc(c34)c5c67)O[C@H](C)[C@H](O)[C@@H]2O)[C@@H]1O,67.4 ± 17
15,Oc1cccc2cccnc12,80.4 ± 14
16,Cc1c(N)nc([C@H](CC(N)=O)NC[C@H](N)C(N)=O)nc1C(=O)N[C@H](C(=O)N[C@H](C)[C@@H](O)[C@H](C)C(=O)N[C@H](C(=O)NCCc1nc(-c2nc(C(=O)NCCC[S+](C)C)cs2)cs1)[C@@H](C)O)[C@@H](OC1OC(CO)C(O)C(O)C1OC1OC(CO)C(O)C(OC(N)=O)C1O)c1cnc[nH]1 (stereo partly specified),53 ± 10
